HEK cytotox: cytotoxic compounds in HEK 293 cells; HEK 293 viability, ATP luminescence (CellTiter-Glo), 48-72 h; Potency, µM (highest dose often 115 µM), usual class: inhibitors; 6.6% of 94,000 active; also: nearly all actives have a fitted effect of over 60% in size
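CellTiter-Glo luminescence (cellular ATP) was read after 48 or 72 hr of compound exposure at 37 degree Celsius. Cells were HEK 293 plated at 250 cells/well.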
hNpr1 antagonist: blocks ANP-stimulated signaling of human Npr1 receptor; P16066; HEK293 hNpr1 GloSensor cGMP, ANP-stimulated luminescence; Potency, µM (titrated, usually from 46.3 µM), usual class: inhibitors; 1.6% of 76,000 active; calls by dose curve; also: nearly all actives have a fitted effect of over 60% in size
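HEK293 cells stably expressing human Npr1 and cGMP GloSensor pGS-40F, loaded 2 h with 2% GloSensor reagent, given compound 30 min at room temperature. Luminescence read before and 20 min after 0.1 nM hNppA.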
NIH3T3 tox: cytotoxic compounds in NIH 3T3 cells | AID 1345082 | Potency, µM (top dose mostly 96.7 µM), usual class: inhibitors | 4.3% of 94,000 active | NIH 3T3 viability, CellTiter-Glo ATP luminescence, 48-72 h; also: nearly all actives have a fitted effect of over 55% in size
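Luminescent ATP readout (CellTiter-Glo, 10 min RT) after 48 or 72 hr compound exposure of NIH 3T3 cells seeded at 400 cells/well in 1536-well format; quantitative HTS.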
FLuc inh: inhibitors of firefly (Photinus pyralis) luciferase. P08659. purified P. pyralis luciferase, luminescence, biochemical. Potency, µM (series often up to 115 µM), usual class: inhibitors. 2.5% of 76,000 active. AID 1347043; also: nearly all actives have a fitted effect of over 65% in size
Target sequence (P08659 whole entry, looked up): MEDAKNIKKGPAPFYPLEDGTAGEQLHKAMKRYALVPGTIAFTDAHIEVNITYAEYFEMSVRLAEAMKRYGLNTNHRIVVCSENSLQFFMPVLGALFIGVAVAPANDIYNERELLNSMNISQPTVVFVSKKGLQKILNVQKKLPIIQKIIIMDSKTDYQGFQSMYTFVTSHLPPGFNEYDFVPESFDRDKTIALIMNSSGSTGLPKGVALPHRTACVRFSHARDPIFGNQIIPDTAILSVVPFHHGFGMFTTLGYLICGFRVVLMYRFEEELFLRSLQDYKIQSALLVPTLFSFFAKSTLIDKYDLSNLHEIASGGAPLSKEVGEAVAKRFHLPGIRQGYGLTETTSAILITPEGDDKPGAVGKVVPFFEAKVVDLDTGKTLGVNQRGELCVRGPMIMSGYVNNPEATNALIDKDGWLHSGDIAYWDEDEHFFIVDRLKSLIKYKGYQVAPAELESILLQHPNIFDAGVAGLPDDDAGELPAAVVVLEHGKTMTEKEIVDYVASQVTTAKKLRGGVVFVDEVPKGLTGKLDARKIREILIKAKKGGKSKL
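FLuc 10nM, D-luciferin 10uM, ATP 10uM, Mg acetate 10mM, Tris acetate pH 7.5, Tween/BSA; cpd qHTS; enzyme added last; CCD luminescence.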
Of the large screens only hits and unclear results are named; the others gave an inactive call; ! = not active in a repeat. In the library only some 11% were active in any assay of this set; here they are far more common. Unless noted, calls follow the shape of the dose curve; as a rule, active = well fitted curve in the direction sought with a large enough effect; inconclusive = small, poorly fitted or top-dose-only effect, or another doubt; inactive = no such curve, though single readings can be large; an effect the other way counts as inactive or inconclusive.

Cc1cc(C)cc(C(=O)NCc2nnc3c(-c4nc(C(C)C)no4)cccn23)c1	HEK cytotox inconclusive
Cc1nnc2ccc(N3CCC(NC(=O)C4CC4)CC3)nn12	none (no result: hNpr1 antagonist, FLuc inh)
CC1=C[C@@H](CNCc2ccco2)[C@H](C(C)C)C[C@H]1Cc1nnc(-c2ccccc2F)o1	HEK cytotox 79µM, NIH3T3 tox inconclusive
COCCOC1CCN(C(=O)c2sc(C)nc2C)CC1	FLuc inh 35µM
COc1ccc(NC(=O)Cn2c(-c3ccccc3)nc(C)c(CCO)c2=O)cc1Cl	HEK cytotox 25µM, NIH3T3 tox inconclusive
O=C(Cc1c[nH]c2ncc(-c3ccc(F)cc3)cc12)N1CCOCC1	HEK cytotox inconclusive, hNpr1 antagonist inconclusive, NIH3T3 tox inconclusive, FLuc inh 56µM
c1cc(-c2cc(-c3ccncc3)c3cncn3c2)cc(N2CCOCC2)c1	HEK cytotox inconclusive, NIH3T3 tox 22µM
CNC(=O)CCn1ncc2cc(OCc3ccccc3-c3cc(F)ccc3C)ccc21	HEK cytotox 63.1µM, NIH3T3 tox 79.4µM, FLuc inh inconclusive
Cc1ccccc1CN1CC2(COCC1=O)CN(c1ccc(C(F)(F)F)cn1)C2	HEK cytotox 89µM, NIH3T3 tox inconclusive
O=C(NC1CC1)c1ccc2nnc(-c3ccc(OC(F)(F)F)cc3)n2c1	none (no result: hNpr1 antagonist, FLuc inh)
CCc1nc2c(c(-c3ccc(Cl)cc3)n1)CN(Cc1ccsc1)CC2	HEK cytotox inconclusive, NIH3T3 tox inconclusive
COc1ccc(C(=O)N2CCC3(CC2)OC(=O)N(Cc2cccnc2)C3(C)c2ccccc2)cn1 (centres undefined)	NIH3T3 tox 40µM
O=C(COc1ccc(F)cc1)N1CCOc2ccc(CN3CCc4ccccc4C3)cc2C1	HEK cytotox inconclusive, hNpr1 antagonist inconclusive, NIH3T3 tox inconclusive
CC1=C[C@@H](CNC(=O)C2CCC2)[C@H](C(C)C)C[C@H]1Cc1nc2ccc(F)cc2[nH]1	HEK cytotox 28µM, hNpr1 antagonist inconclusive, NIH3T3 tox 40µM
COc1ccccc1CNC(=O)C[C@@H]1CCNC[C@@H]1Cc1cc(CSc2ccccc2)on1	HEK cytotox inconclusive, NIH3T3 tox 79.4µM
CC(=O)Nc1ccc(NC(=O)CN2C(=O)NC(c3ccc(C)cc3)C3=C2COC3=O)cc1 (centres undefined)	FLuc inh inconclusive
Cc1nnc2ccc(N3CCN(C(=O)Cc4ccccn4)CC3)nn12	none (no result: hNpr1 antagonist, FLuc inh)
Fc1ccc(Nc2cc3c(cn2)CN(Cc2ccncc2)CCN3)cc1Cl	HEK cytotox 32µM, hNpr1 antagonist 18µM, NIH3T3 tox 20µM, FLuc inh inconclusive
O=c1cc2c(nn1Cc1cccc(Br)c1)CCCCC2	HEK cytotox inconclusive, NIH3T3 tox inconclusive, FLuc inh 31.6µM
Cc1ccc(Nc2ccnc(N3CCC(C(=O)NCc4cccs4)CC3)n2)cc1	HEK cytotox 18µM, NIH3T3 tox 22µM (no result: hNpr1 antagonist, FLuc inh)
Cc1nc(-c2ccc(F)cc2)n(CC(=O)Nc2ccc(F)c(Cl)c2)c(=O)c1CCO	HEK cytotox 35µM, NIH3T3 tox inconclusive
COc1ccc(CNC(=O)C[C@@H]2CCNC[C@@H]2Cc2cc(COc3ccccc3)on2)cc1	HEK cytotox inconclusive, NIH3T3 tox 25µM
Cc1ccc2nc(CO[C@H]3CN(C(=O)C4CCOCC4)C[C@H]3F)[nH]c2c1	none
Cc1noc(C)c1[S+](=O)([O-])N1CCCC1C(=O)N1CCC(N2Cc3cccn3C2=O)CC1 (centres undefined)	none (no result: hNpr1 antagonist, FLuc inh)
CC1=C[C@@H](CNc2ccccn2)[C@H](C(C)C)C[C@H]1Cc1nnc(-c2ccc(C)cc2)o1	HEK cytotox 35µM, hNpr1 antagonist inconclusive, NIH3T3 tox 40µM
O=C(C1CC1)N1CCN(c2nccc(Nc3ccccc3Cl)n2)CC1	HEK cytotox inconclusive, NIH3T3 tox 22µM (no result: hNpr1 antagonist, FLuc inh)
O=c1n(-c2ccc(C(F)(F)F)cc2)nc2n1CCN(Cc1ccccc1)C2	HEK cytotox 7.9µM!, NIH3T3 tox inconclusive
CCOc1ccccc1C(=O)NC1CCCN(c2cc(-c3ccc(Cl)cc3)[nH]n2)C1 (centres undefined)	HEK cytotox 20µM, NIH3T3 tox 15.8µM, FLuc inh inconclusive
CC(C)CCN1CCCC(c2nn(-c3ccccc3)c(=O)[nH]2)C1 (centres undefined)	none
COc1ccc(-c2ccc3ncc(Nc4ccncc4)n3n2)cn1	HEK cytotox 100µM, NIH3T3 tox inconclusive
CCOC(=O)[C@H]1[C@@H](O)C(=O)N(Cc2ccccc2)C12CCN(C(=O)Nc1ccc3c(c1)OCO3)CC2	NIH3T3 tox inconclusive (no result: hNpr1 antagonist, FLuc inh)
C[C@H]1[C@@H]2[C@H]3OC(=O)[C@@H](C)[C@@H]3CC[C@@]2(C)CC[C@@H]1NC(=O)c1ccccn1	HEK cytotox 100µM
CC1(c2ccccc2)N(Cc2ncccn2)C(=O)OC12CCN(C(=O)Cc1ccc3c(c1)OCO3)CC2 (centres undefined)	NIH3T3 tox 39.8µM
Cc1cccc(C(=O)N2CC[C@H]3C(=O)NCCCCCCN(Cc4ccncc4)[C@@H]3C2)c1	HEK cytotox inconclusive, NIH3T3 tox inconclusive
O=C(CCc1ccccc1)N1CCOCC12CCN(Cc1ccccc1)CC2	HEK cytotox inconclusive, NIH3T3 tox 35µM
c1ccc(Nc2cc3c(cn2)CN(Cc2ccccn2)CCN3)cc1	HEK cytotox inconclusive, NIH3T3 tox inconclusive
O=C(Cc1c[nH]c2ncc(-c3ccncc3)cc12)N1CCOCC1	NIH3T3 tox inconclusive
COc1cccc(CNC(=O)CNC(=O)c2cccc(-c3ccc(SC)cc3)c2)c1	HEK cytotox 22.4µM (no result: hNpr1 antagonist, FLuc inh)
COCCNC(=O)c1nc2sccn2c1-c1ccc(OC)cc1	none (no result: hNpr1 antagonist, FLuc inh)
CC(C)[S+](=O)([O-])N1CCC2OCCN(Cc3ccccc3F)C(=O)C2C1 (centres undefined)	HEK cytotox inconclusive
CCn1c2c(c(=O)n1Cc1ccccc1)CCN(C(=O)COc1ccccc1)C2	NIH3T3 tox 50µM
CC(C)[C@@H]1C[C@@H]2C[C@@H](NCc3ccccc3)C[C@]2(c2ccccc2)CO1	HEK cytotox 79µM, NIH3T3 tox inconclusive (no result: hNpr1 antagonist, FLuc inh)
CC(=O)NC1(C)CCN(Cc2cccc(-c3ccccc3)c2)C1 (centres undefined)	HEK cytotox inconclusive
O=C(Nc1nccs1)c1ccc2c(c1)OCCN(C1CCC1)C2	HEK cytotox inconclusive, NIH3T3 tox inconclusive, FLuc inh 22µM

Source: PubChem BioAssay (National Center for Advancing Translational Sciences (NCATS))
